Source: PubChem
Sfp inh – blocks B. subtilis Sfp PPTase activity. Q9F4F7. Biochemical Sfp PPTase activity, qHTS. Potency, µM, for the others: largest response in the series, negative = inhibition, hits mostly inhibitors. hit rate 3.5% among 310,000;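 also: the enzyme is Sfp with the accession as filed and its product quenches rhodamine fluorescence; 0% = enzyme reaction without inhibitor and -100% = no enzyme wells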
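With Hepes-Na pH 7.6 buffer containing 10 mM MgCl2, Sfp (15 nM) modified BHQ-2-YbbR (12.5 uM) using rhodamine-CoA (5 uM). Two reads 30 minutes apart at 525/598 nm yielded each well's rate.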
BAZ2B block – blocks human BAZ2B; AlphaScreen BAZ2B-H3K14Ac peptide displacement; Potency, µM (doses to about 114 µM), for the others: at the highest dose activity change, negative = inhibition, usual class: inhibitors; hit rate 4.4% among 360,000; AID 504333; also: % is scaled to controls: 0 for no effect and ±100 for the full control effect; nearly all actives have a fitted effect of over 60% in size
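AlphaScreen displacement of biotin-H3(5-23)K14Ac peptide (50 nM final) from BAZ2B (50 nM final) in PBS pH 7.4, 0.01% Tween-20; complex preformed 30 min RT, then compounds (top 110 uM) 30 min RT, beads 20 min dark.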
JMJD2A Tudor – JMJD2A Tudor domain (human) inhibition; Potency, µM (doses to about 114 µM), inactives show at the top dose activity change, negative = inhibition, hits mostly inhibitors; hit rate 4.4% among 390,000; AID 504339; AlphaScreen JMJD2A-Tudor / H3K4me3 peptide binding; O75164; also: % is scaled to controls: 0 for no effect and ±100 for the full control effect; nearly all actives have a fitted effect of over 50% in size
HP1b chromo inh – blocks HP1-beta chromodomain binding to methylated histone tails; AlphaScreen HP1-beta / biotin-H3K9me3 peptide binding; Potency, µM (highest dose often 114 µM), without a hit: at the top dose activity change, negative = inhibition, usual class: inhibitors; hit rate 0.56% among 390,000; AID 540317; also: nearly all actives have a fitted effect of over 70% in size
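HP1-beta protein (50 nM final) preincubated 30 min at room temperature with biotinylated H3(1-18)K9me3 peptide (50 nM) in PBS pH 7.4, 0.01% Tween-20, then compound added for 30 min. AlphaScreen streptavidin donor/nickel chelate acceptor beads (10 ug/mL final), 30 min dark, luminescence read.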
G9a block – G9a (human) methyltransferase inhibition; Q96KQ7; G9a H3K9 monomethylation, AlphaScreen, 2 h; Potency, µM (highest dose often 102 µM), inactives show top-dose activity, negative = inhibition, actives largely listed as inhibitors; hit rate 8.8% among 350,000; also: % is scaled to controls: 0 for no effect and ±100 for the full control effect; nearly all actives have a fitted effect of over 75% in size
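Methyltransferase reactions run at room temperature for 2 h (20 nM enzyme, 500 nM biotin-H3K9 peptide, 20 uM SAM) after a 15 min compound preincubation; product detected by AlphaScreen beads and anti-H3K9me1 antibody.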
L3MBTL1 inh – inhibitors of human L3MBTL1; Q9Y468; AlphaScreen L3MBTL1–H3K9me1 peptide binding; Potency, µM (top dose mostly 57.1 µM), for inactives: top-dose activity, negative = inhibition, hits mostly inhibitors; hit rate 0.66% among 230,000; AID 485360; also: % is scaled to controls: 0 for no effect and ±100 for the full control effect; nearly all actives have a fitted effect of over 60% in size
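Displacement of a biotinylated histone H3(1-15) peptide monomethylated at Lys9 (75 nM) from L3MBTL1 (50 nM) was measured by AlphaScreen after a 30 min room-temperature compound incubation; cefsulodin titration served as intraplate control.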
* = called active by the depositor; ? = inconclusive; nt = no result shown; ! = not active in a repeat; [ ] = dose if it differs, or a comment. Hits are enriched below; roughly 12% of the tested compounds scored in any of these assays. Calls follow the shape of the dose curve; as a rule, active = well fitted curve in the direction sought with a large enough effect; inconclusive = small, poorly fitted or top-dose-only effect, or another doubt; inactive = no such curve, though single readings can be large; an effect the other way counts as inactive or inconclusive. Potency is read from the fitted curve at half-maximal effect.

SMILES	Sfp inh	BAZ2B block	JMJD2A Tudor	HP1b chromo inh	G9a block	L3MBTL1 inh
Cc1c(CC(=O)NCCc2ccccc2F)c(=O)oc2cc(O)c(Cl)cc12	nt	2%	7%	41%	2%[59 µM]	nt
Cn1cccc1/C=N/N1CCN(Cc2cccc3ccccc23)CC1	?	22µM*	32µM*	?	25µM*	-18%
COc1ccc(-n2c(Cc3cccn3C)nnc2SCC(=O)NCc2ccc(F)cc2)cc1	-12%	?	-32%	5%	45µM*	-13%
O=C1CC(N2CCN(S(=O)(=O)c3ccccc3F)CC2)C(=O)N1c1ccccc1F (configuration not stated)	nt	nt	16µM*	?	nt	nt
CC(C)(C)c1ccc(C(=O)NC(=S)NCc2cccnc2)cc1	-15%	30%	?	-10%	?	-12%
COc1cccc(CNS(=O)(=O)c2ccc3c(c2)C(C(C)C)C(=O)N3)c1 (configuration not stated)	nt	-3%[57.1 µM]	-18%	25%	-17%[59 µM]	nt
O=C(O)CCC/C=C\C[C@@H]1C(/C=C/[C@@H](O)COc2cccc(C(F)(F)F)c2)[C@@H](O)C[C@@H]1O (some centres not stated)	-6%	nt	nt	nt	29%[59 µM]	nt
Clc1ccccc1-c1nc(-n2ccnc2)c2ccccc2n1	3%	nt	nt	nt	-47%[0.501 µM]	nt
CCc1cccc(OCC(=O)N(C)CC(=O)Nc2cccc(F)c2)c1	nt	9%	-10%	19%	50µM*	-2%
COCCN=C1Sc2nc3ccc(C)cc3cc2CN1Cc1ccco1	45µM*	?	-24%	41%	?	nt
O=C(COc1ccc(Cl)cc1)Nc1ccc2nc(SCC(=O)N3CCCC3)sc2c1	nt	-18%	-15%	18%	-1%[59 µM]	nt
Cc1cc(C)nc(SCC(=O)Nc2cccc(S(=O)(=O)N(C)C)c2)n1	15%	-8%	-12%	17%	-13%	10%
CCCCNc1c(-c2cccc(-c3cc(C(C)=O)cs3)c2)nc2cc(C)ccn12	nt	28µM*	?	-8%	5%[2.33 µM]	-23%
CNC(=O)[C@]1(C)C[C@H]1[C@H](NC(=O)[C@]1(C)C[C@H]1[C@H](NC(=O)OCc1ccccc1)c1ccccc1)c1ccccc1	14%	nt	nt	nt	nt	nt
CCOc1ccc(S(=O)(=O)N2Cc3ccccc3CC2C(=O)O)cc1 (configuration not stated)	24%	?	3%[11.4 µM]	26%	50µM*	nt
CCc1noc(C)c1C(=O)Nc1nc2ccc(S(C)(=O)=O)cc2s1	nt	12%	-1%	46%	50µM*	1%
O=C(O)c1cccc(S(=O)(=O)NNc2ccccc2C(F)(F)F)c1	-28%	50µM*	7.9µM*	-16%	1.4µM*	nt
CCOc1ccccc1CNCc1cccn1-c1nnc(N2CCN(c3ccccc3)CC2)s1	nt	?	?	-21%	14µM*	nt
CNC(=S)N/N=C/c1c(C)nn(-c2ccccc2)c1Cl	-5%	22%	-4%	29%	-27%[2.33 µM]	nt
COc1cccc(N2CCN(C(=O)c3cccc(NC(=O)c4nsc5ccccc45)c3)CC2)c1	nt	-12%	-35%	-3%[57 µM]	-32%[59 µM]	nt
COc1ccc(NC(=O)c2c(C)oc3ccc(O)c(CN4CCN(C)CC4)c23)cc1Cl	nt	-16%	-18%	24%	-3%[59 µM]	nt
COc1cc(-c2nc3ccc4ccccc4c3c3c2CCC3)cc(OC)c1OC	?	-4%	-7%	43%	28%[12.7 µM]	3%
S=C(NCc1ccc(Cl)cc1)NCc1ccccn1	20%	-19%	-22%	9%	-7%	-4%
COc1ccc2[nH]cc(CCNc3ccnc(-c4c(C)noc4C)n3)c2c1	11%	nt	nt	nt	34%[0.501 µM]	nt
CN(C)c1ccc(CNC(=O)c2ccc(CNc3c(N4CCCCC4)c(=O)c3=O)cc2)cc1	5%	-9%	?	7%	45µM*	nt
SMILES	Sfp inh	BAZ2B block	JMJD2A Tudor	HP1b chromo inh	G9a block	L3MBTL1 inh
Cc1cc2ccccc2n1CCNC(=O)c1ccccc1	50µM*	?	?	-11%	?	-18%
COc1cc2c(cc1OC)C(c1cc(OC)c(OC)cc1[N+](=O)[O-])N(C(C)=O)CC2 (configuration not stated)	-4%	-2%	-4%	35%	71µM*	nt
COc1ccccc1NC(=O)c1ccc2oc(=O)c(S(=O)(=O)c3ccccc3)cc2c1	nt	-24%	-5%	27%	5%[59 µM]	nt
COc1cc(C2C3=C(CC(C)(C)CC3=O)OC(N)=C2[N+](=O)[O-])ccc1O (configuration not stated)	2%	11%	-7%	41%	50µM*	1%
CCc1ccc(NC(=O)CS(=O)CC(=O)Nc2ccc(N3CCOCC3)cc2)cc1 (configuration not stated)	7%	79µM*	40µM*	4%	50µM*	nt
COc1ccc(Nc2sc(C(=O)c3ccc(Cl)cc3)c(N)c2C(=O)Nc2ccccc2OC)cc1	-9%	?	?	-18%	?	nt
O=C(COc1ccc(Cl)cc1)OCc1cc(=O)n2nc(C3CCCCC3)sc2n1	nt	-2%	-8%	49%	10%[59 µM]	nt
CC(=O)c1cccc(NC(=O)c2nc3ccccc3nc2N2CCCCC2)c1	nt	-32%	?	-22%	-9%[59 µM]	nt
Cc1cc(C(=O)O)ccc1N/C=C1\CCCC(C)C1=O (configuration not stated)	16%	-37%	-28%	-2%	?	nt
CC1CCCC(C)N1C(=C(Cl)Cl)C(=C1SCCS1)[N+](=O)[O-] (configuration not stated)	0%	18µM*	-19%[11.4 µM]	?	35µM*	nt
O=C(O)CCc1cc(F)c(S(=O)(=O)N2CCN(S(=O)(=O)c3ccc4c(c3)OCCO4)CC2)cc1F	nt	nt	-5%	nt	nt	nt
COc1ccccc1N1CCN(CCN2C(=O)CC(=C3c4ccccc4-c4ccccc43)C2=O)CC1	nt	nt	32µM*	-15%	nt	nt
COc1ccc(CNC(=O)[C@H](C)[C@@H]2C[C@@]2(C)[C@@H](NC(=O)OCc2ccccc2)c2ccccc2)cc1OC	14%	-37%	-12%	38%	50µM*	-12%
COc1ccc(OC)c(S(=O)(=O)ON2C(=O)c3ccccc3C2=O)c1	-101%	9%[0.457 µM]	89µM*	?	1.4µM*	2%
CC1(C)CC(=O)c2c(oc3cc(O)c(O)cc23)C1	56µM*	-37%	14µM*	-32%	3.5µM*	nt
COc1cccc(NC(C)C(=O)N2CC(C)OC(C)C2)c1 (configuration not stated)	2%	2%	40%	12%	nt	-3%
Cc1ccc(-c2nc3ccccc3o2)cc1NC(=S)NC(=O)c1cc2ccccc2o1	?	0%	0%	25%	50µM*	-4%
CCN1C(=O)/C(=c2\o/c(=C3\C=Cc4ccccc4N3CC)c(=O)n2CC)SC1=S	8%	nt	?	-34%	?	-5%
Cc1ccc(C(=O)NC(=S)NNC(=O)c2cccc([N+](=O)[O-])c2)cc1	12%	12%	-12%	14%	nt	14%
C/C=C\C=C\C(=O)N1CC2(CC(c3cccc(NC(=O)COc4ccc(Cl)cc4)c3)=NO2)C[C@H]1C(N)=O (some centres not stated)	28µM*	-16%	?	-8%	?	nt
COc1ccc(C(=O)NC(c2ccccc2Cl)c2cc(Cl)c3cccnc3c2O)cc1 (configuration not stated)	nt	9%	?	27%	20%[59 µM]	nt
Cc1ccccc1Nc1c(-c2ccccn2)nc2c(C)cccn12	6%	14µM*	40µM*	?	45µM*	nt
